Screen size: about 220,000 compounds; about 8,200 (3.7%) were called active. For the sample, actives were picked, then their nearest neighbours and some compounds at random. Values without a mark were called inactive.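 The calls were made as follows: active = compounds that reduced the stress-induced luciferase reporter signal by more than about 70% of percent inhibition (limit read from the data); inactive = the rest.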 Residues, ends and D or L forms follow the SMILES beside them. *: point of attachment. Bz = O=C(c1ccccc1)*
Test: inhibitors of CHOP promoter induction, primary screen, cell-based, unfolded protein response, luciferase reporter (AID 2732);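 also: 0% = tunicamycin plus vehicle and 100% = wells without tunicamycin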
Conditions: CHO-K1 CHOP-promoter luciferase, tunicamycin-induced, 15-18 h; at 10 µM; hits give high values

Row | SMILES | inhibition
1 | O=C(Nc1cccc(-c2nc3ccccc3[nH]2)c1)c1ccc(C(=O)Nc2cccc(-c3nc4ccccc4[nH]3)c2)cc1 | -38.4%
2 | COc1cc([N+](=O)[O-])ccc1NC(=O)CN1CCCC1 | -4.65%
3 | CC(=O)Nc1cccc([N+](=O)[O-])c1 | 13.9%
4 | Cc1ccc2[nH]c(=O)c(-c3nc4c(C)cccn4c3NCc3ccco3)cc2c1 | 95.7% (active)
5 | O=[N+]([O-])c1cc(Br)c(O)c(/C=N/Nc2nc3ccccc3s2)c1 | 17.5%
6 | COc1ccccc1Nc1nc(N)nc(CSC(=S)N2CCOCC2)n1 | 9%
7 | C=CCN(C(=O)Nc1ccc2c(c1)nc(C)n2C)c1ccccc1 | -18.2%
8 | CCOC(=O)Cn1c2c(c(-c3ccccc3OC)cc1=O)CCCC2 | 77.2% (active)
9 | CCOC(=O)Cn1c(-c2cccnc2Cl)nc2ccccc21 | -1.12%
10 | CCNc1nc(NCC)nc(N(C)n2cnnc2)n1 | 2.32%
11 | Cc1nc(C)c2c(c1C(F)(F)F)-c1ccccc1C2(F)F | 84.7% (active)
12 | CC(=O)Nc1cccc(-c2cnc3ccccc3n2)c1 | -21.7%
13 | CC1CCc2sc(C(=O)N/N=C/C3CCCCC3)cc2C1 (stereo unspecified) | 71.4% (active)
14 | C#CCNc1ccc(C(=O)OCC)cc1 | -15.6%
15 | O=C(NC(Cc1ccccc1)C(=O)N1CCCC1C(=O)O)c1ccccc1 (stereo not drawn) (Bz-Phe-Pro-OH; configuration not given here) | -0.39%
16 | COc1ccc(OC)c(-n2c(-c3ccn[nH]3)n[nH]c2=S)c1 | 12.3%
17 | FC(F)(F)c1cccc(N/N=C/c2ccccc2)c1 | 69%
18 | COc1ccccc1C(c1nnnn1CC1CCCO1)N1CCN(c2ccccc2)CC1 (stereo unspecified) | -9.42%
19 | Cn1c(=O)c2c(nc(NCc3ccccc3)n2CC(N)=O)n(C)c1=O | 9.77%
20 | Cc1cnc(NC(=O)c2ccccn2)s1 | 8.8%
21 | COc1cccc(NS(=O)(=O)c2ccc3[nH]cc(C(=O)NCCCOC(C)C)c(=O)c3c2)c1 | -0.02%
22 | CC(C)c1cc(CN2CCOCC2)cc(C(C)C)c1O | -5.16%
23 | O=c1c(-c2ccccc2)coc2cc(O)ccc12 | 15.5%
24 | O=c1c2ccccc2cnn1Cc1n[nH]c(=S)n1-c1ccccc1F | 5.73%
25 | Cn1c2ccc(F)cc2c2nnc(NN)nc21 | 13.9%
26 | CCCCCCc1cc2cc(-c3nnc(-c4ccccc4)o3)c(=O)oc2cc1O | 95.9% (active)

Row | SMILES | inhibition
27 | O=C(CSc1nc2ccc([N+](=O)[O-])cc2[nH]1)c1ccc(Cl)cc1 | 78.4% (active)
28 | CC(C)(C)c1ccc(NC(=O)COC(=O)CCc2nc3ccccc3c(=O)[nH]2)cc1 | 20%
29 | COc1cc(C=O)c(Br)cc1OCC(=O)NCc1ccccc1 | 18%
30 | Cc1ccc(NC(=O)Nc2ccc3oc(C)nc3c2)cc1 | -9.69%
31 | NC(=O)C1CCN(Cc2nc3c(Br)cc(Br)cc3c(=O)[nH]2)CC1 | 13.6%
32 | Cn1c(S(=O)(=O)O)nc2ccccc21 | 10.4%
33 | COc1cc(/C=N/NC(=O)Nc2ccccc2)ccc1OCCOc1ccccc1C | 104% (active)
34 | CC(C)(C)C1C/C(=C/c2ccco2)C(=O)/C(=C/c2ccco2)C1 (stereo unspecified) | 108% (active)
35 | O=c1cc(CCl)nc2scc(-c3ccccc3)n12 | -35.4%
36 | CCc1cc(C(=O)OC)c(NC(=O)CC2Sc3ccc(C(F)(F)F)cc3NC2=O)s1 (stereo unspecified) | 72.2% (active)
37 | COc1ccc(OCCC(=O)c2ccc(OC)cc2)cc1 | -4.29%
38 | Nc1nc(SCc2ccccc2Cl)n[nH]1 | 6.63%
39 | N#Cc1c(NCCO)ccc([N+](=O)[O-])c1NCCO | 14.8%
40 | CCOC(=O)c1sc(NC(=O)COc2ncnc3ccccc23)c(C(=O)OCC)c1C | 43%
41 | CC(=O)Oc1ccccc1C(=O)Nc1ncc([N+](=O)[O-])s1 | 72.1% (active)
42 | C=CCNC(=S)N1CCc2[nH]c3ccccc3c2C1 | 0.96%
43 | CCCCSc1nnc2c(n1)OC=Nc1ccccc1-2 | -26.6%
44 | CCc1ccccc1NC(=O)/C(=C/c1ccccc1)c1ccccc1 | 84.8% (active)
45 | CC(C)NC(=O)NNc1c(Cl)cncc1Cl | 5.99%
46 | O=C1CCCCC1C(=O)c1ccccc1 (stereo unspecified) | 8.57%
47 | Cc1ccc(SCc2c(C(=O)N/N=C/C3CC=CCC3)nnn2-c2nonc2N)cc1 (stereo unspecified) | 36.4%
48 | COc1cccc(NC(=O)NCc2ccc(F)cc2)c1 | 5.22%
49 | O=c1c2c3c(sc2n(CCN2CCCC2)c(=O)n1Cc1ccccc1)CCCCC3 | 44.2%
50 | CC(C)(C)NC(=O)NC(=O)COC(=O)CCC1CCCCC1 | 80.2% (active)
51 | CCCC(=O)Nc1ccc(C(=O)NCCCn2ccnc2)cc1 | 73.7% (active)
52 | CCn1c(SCC(=O)N/N=C/c2ccncc2)nc2ccccc21 | 24.8%

Row | SMILES | inhibition
53 | Cc1ccc(SCC(=O)Nc2ncc(C)s2)cc1 | 4.03%
54 | Cc1cc(C)c2[nH]c(=O)c(C(c3nnnn3Cc3ccc4c(c3)OCO4)N3CCCC3)cc2c1 (stereo unspecified) | -5.25%
55 | CCCCNC(=O)CCn1c(=S)[nH]c2cc3c(cc2c1=O)OCO3 | 55%
56 | CC(C)n1cnc2c(Nc3cccc(Cl)c3)nc(N(CCO)CCCO)nc21 | 61.8%
57 | O=P(O)(CN1CCCCCC1)C1Cc2ccccc2C1 | 4.35%
58 | O=C(Nc1ccc(Cl)cn1)Nc1cccs1 | 38.9%
59 | CCOC(=O)c1sc2nc(C)[nH]c(=O)c2c1C | 3.38%
60 | COc1ccc(/C=C/C(=O)Nc2ccc3c(c2)OCCO3)cc1OC | -1%
61 | O=C(Nc1ccccc1)/C(=C/c1ccc([N+](=O)[O-])cc1)NC(=O)c1ccccc1 | 51.8%
62 | CCOC(=O)c1c(NC(=O)CSc2nnc(Cc3csc(N)n3)n2C)sc(C)c1C | 4.17%
63 | O=C(CSc1ccccc1)Nc1nnc(/C=C/c2ccccc2)s1 | 88.6% (active)
64 | Cc1nnc(SCc2cc(=O)[nH]c(N3CCN(Cc4ccccc4)CC3)n2)s1 | 39.7%
65 | O=c1[nH]c2ccccc2n2c(-c3ccccc3)nnc12 | 10.4%
66 | O=C(O)C1CC=CCC1C(=O)Nc1ccccc1C(=O)N1CCN(c2ccccc2)CC1 (stereo unspecified) | 12.7%
67 | CCOC(=O)C1=C(C)N=c2s/c(=C\C(=O)OC)c(=O)n2C1c1ccc(OC)cc1 (stereo unspecified) | 89.2% (active)
68 | COc1ccc(CCNC(=O)CSc2nc(C)nc3c2oc2ccccc23)cc1OC | 5.77%
69 | CNC(=O)c1nnc(Cc2ccc(Cl)cc2)o1 | 84.2% (active)
70 | CCOC(=O)C1=C(CN2CCc3ccccc32)NC(=O)NC1c1ccc(Cl)cc1 (stereo unspecified) | 85.1% (active)
71 | CCCCCCn1c(CN2CCCC(C)C2)nc2c1c(=O)n(C)c(=O)n2C (stereo unspecified) | 97.9% (active)
72 | OC(c1ccccc1)C(CN1CCOCC1)c1ccccc1 (stereo unspecified) | 9.34%
73 | CCC1(C)Cc2c(sc3nc(SC)[nH]c(=O)c23)CO1 (stereo unspecified) | 10%
74 | O=S(=O)(NCc1ccco1)c1cnc(Cl)c(Cl)c1 | -45.5%
75 | Oc1ccc(/C=N/N(Cc2ccccc2)c2ccccc2)cc1 | 97.5% (active)
76 | Cc1ccc(Nc2cc(C)nc3c(C)ccc([N+](=O)[O-])c23)cc1 | 71.4% (active)
77 | Cc1nc(-c2ccc(Cl)cc2)sc1C1(C)CC(c2ccccc2F)=NO1 (stereo unspecified) | -3.45%
78 | CC(=O)N/C(=C\c1ccc(F)cc1)C(=O)NC(Cc1ccccc1)C(=O)O (stereo unspecified) | 2.9%

Row | SMILES | inhibition
79 | Fc1cccc2ncnc(OCc3ccccc3)c12 | -2.5%
80 | Cc1cc(C)cc(N(CC(=O)NCC2CCCO2)S(=O)(=O)c2c(C)noc2C)c1 (stereo unspecified) | 23.4%
81 | CS(=O)(=O)c1ccc2nnn(OCC(=O)Nc3cccc(C#N)c3)c2c1 | 7.09%
82 | CCN(CC)CCn1c(N)c(S(=O)(=O)c2ccccc2)c2nc3ccccc3nc21 | -7.46%
83 | O=c1[nH]c(CSc2ccccc2)nc2c1oc1ccccc12 | -3.37%
84 | Cc1[nH]n(-c2ccc(Cl)cc2)c(=O)c1/C=N/n1c(C)nc2ccccc2c1=O | 26.2%
85 | O=C(Nc1ccc(F)cc1)c1cc2c(s1)CCCC2 | 10.4%
86 | CC12CN3CCN(CC(C3)/C1=N\NC(=O)c1ccccc1N)C2 | 7.18%
87 | O=C(CCc1ccccc1)Nc1ncc([N+](=O)[O-])s1 | -9.45%
88 | C=CC(COCc1ccccc1)N(Cc1ccccc1)S(=O)(=O)c1ccccc1Br (stereo unspecified) | 13.4%
89 | CC(C)Cc1nc(Cl)c(C#N)c2c1CCC2 | 17.9%
90 | O=C(CC12CC3CC(CC(C3)C1)C2)Nc1ccc2c(c1)COC2=O | 69.7%
91 | COc1ccc(OC)c(NC(=O)N[C@H](Cc2ccccc2)C(=O)NN)c1 | 17.5%
92 | Cc1cc(NC(=O)/C=C/C(=O)N(c2ccccc2C)C(C(=O)NC2CCCC2)c2ccc(F)cc2)no1 (stereo unspecified) | 87.6% (active)
93 | Cc1cc(C(=O)CSc2nc(N)cc(=O)[nH]2)c(C)n1Cc1ccco1 | 3.96%
94 | O=C(Nc1cc(C(F)(F)F)ccc1Cl)c1cc(C2CC2)on1 | 67%
95 | O=C1NC[C@@H](Cc2ccc(O)cc2)N(CCc2cccc(F)c2)C1=O | -6.82%
96 | CCOC(=O)c1cnc(-c2ccccc2)nc1Oc1ccc(C)cc1 | 16.8%
97 | COC(=O)N(NC(=O)C(O)(C(C)C)C(C)C)c1ccccc1 | 16%
98 | CC(C)(C)C(=O)NC(NC(=S)Nc1ccc(S(N)(=O)=O)cc1)C(Cl)(Cl)Cl (stereo unspecified) | -6.4%
99 | CC[C@@H](C)[C@@H](C(=O)N1CCN(C(=O)OC(C)(C)C)CC1)n1cc(CCC(=O)O)nn1 | -7.63%
100 | CC(C)CCN1NC2(CCC(C)CC2)NC1=S (stereo unspecified) | -10.5%
101 | COC(=O)c1scc(C)c1NC(=O)CSc1ccc(Cl)cc1 | 16.3%
